MIN6 prolif-1: MIN6 beta-cell proliferation induction | MIN6 cells proliferation, ATPlite luminescence, 48 h; cells starved in 0.2% serum; 100% = growth in 10% serum | proliferation, % at 10 µM | actives 0.29% (n = 330,000) | AID 2380;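 active = compounds whose signal lies at least 3.5 SD above the mean of all wells on their plate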;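 also: 0% = DMSO-treated cells in low-serum medium and 100% = 10% serum control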
TAG inh: inhibitors of triacylglycerol accumulation | H9c2 cells, Nile Red lipid (TAG) fluorescence; cells loaded with 200 µM oleic acid | inhibition, % at 12.5 µM | actives 0.66% (n = 230,000);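 active = pattern-corrected inhibition of lipid staining of at least 50% with the nuclear-stain viability signal not falling by more than 50%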;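 also: 0% = DMSO wells and 100% = triacsin C control wells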
iPSC survival up: hiPSC single-cell survival enhancement | ATPlite luminescence; 100% = ROCK inhibitor wells, 0% = DMSO | survival enhancement, % at 20 µM | actives 0.044% (n = 360,000); in the data active = survival enhancement above about 18%;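 also: cells exposed to compounds for 16 hours before the ATP read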
MIN6 prolif-2: confirmation of inducers of beta-cell replication in MIN6 cells; AID 463095; 920 tested, under 10 active; proliferation increase, % at 50 µM; MIN6 beta-cell proliferation, ATPlite luminescence, 48 h; cells kept in 0.2% serum; scaled between 0.2% and 10% serum; shares compounds with MIN6 prolif-1;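 active = proliferation increase above 40% at any of the four tested concentrations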
* = called active by the depositor; · = no result shown. Rows were chosen to be rich in hits. Some 0.71% of all compounds tested hit in one or more screens of this group.

SMILES | MIN6 prolif-1 | TAG inh | iPSC survival up | MIN6 prolif-2
CC1(C(=O)NS(=O)(=O)Cc2ccccc2)CCN1C(=O)C1(c2ccc(Cl)cc2)CCC1 (stereo unspecified) | · | 3 | -2 | ·
CN(C)Cc1csc(Nc2ccc(C(=O)c3ccccc3)cc2)n1 | · | 14 | -3 | ·
Cc1ccc(S(=O)(=O)CC(=O)N2CCOCC2)cc1 | -3 | 9 | 0 | ·
O=C(N/N=C/c1ccc([N+](=O)[O-])s1)c1cccnc1 | -6 | 12 | -3 | ·
CCCN1CCC(C(=O)NC(c2ccc(Cl)cc2)c2ccsc2)CC1 (stereo unspecified) | · | -3 | -2 | ·
CCCCN(C=O)c1c(CC)nc2c(OCc3ccc(C(F)(F)F)cc3)cccn12 | · | -18 | 3 | ·
OC[C@@H]1CN(Cc2ccco2)C[C@H](n2cnc3c(Nc4ccccc4)ncnc32)O1 | · | 9 | 0 | ·
COc1ccccc1NC(=O)N1CCN(c2ccccc2F)CC1 | 7.3* | 6 | -3 | 0
Cn1cccc1C(=O)NC(=O)COC(=O)c1ccc(S(C)(=O)=O)c([N+](=O)[O-])c1 | -7 | -6 | -2 | ·
CC(C)Sc1nc2c(cnn2-c2ccccc2)c(=O)[nH]1 | 4 | -7 | 1 | ·
Brc1nnc2n1-c1ccccc1Sc1ccccc1-2 | 5.6* | -2 | 3 | -6
COc1ccc(Cc2nnc(SC)n2-c2ccc(F)cc2)cc1OC | · | · | 0 | ·
COc1ccc(NC(=O)C2CCCN2S(=O)(=O)c2ccc3c(c2)C(C)(C)C(=O)N3C)cc1 (stereo unspecified) | · | -8 | -1 | ·
CC1(C)OC(=O)C2=C(C[C@@H](CCc3ccccc3)O[C@@H]2c2ccc(Cl)cc2)O1 | · | · | 0 | ·
C[C@@H]1CCCCO[C@H](CN(C)S(=O)(=O)c2ccc(F)cc2)[C@@H](C)CN([C@H](C)CO)C(=O)c2cc(NC(=O)Nc3ccc(C(F)(F)F)cc3)ccc2O1 | · | 46 | 0 | ·
CC(C)(C)NC(=O)C12CC3CC(CC(Cl)(C3)C1)C2 | 8.0* | · | 0 | -2
CNC(C)C#Cc1c(-c2cc(OC)c(OC)c(OC)c2)noc1C (stereo unspecified) | -2 | 12 | 2 | ·
Oc1cccc(/C=N/n2c(C3CCCCC3)n[nH]c2=S)c1 | 1 | · | 0 | ·
C[C@H]1CN([C@@H](C)CO)S(=O)(=O)c2ccc(Br)cc2O[C@@H]1CN(C)Cc1cccc(F)c1 | · | 1 | -1 | ·
CCOc1ncccc1C(=O)OC(C)C(=O)Nc1ccc(Cl)cn1 (stereo unspecified) | 13* | -6 | 0 | -1
CCCCNc1c(-c2ccc(OC)c(SC(C)CC)c2)nc2cc(C)ccn12 (stereo unspecified) | -6 | -9 | -1 | ·
CC(C)(C)C(=O)Nc1cc(S(=O)(=O)Nc2ccc(Cl)cc2)ccc1Cl | 0 | · | -1 | ·
CC(C)CCNc1nc(N)c([N+](=O)[O-])c(NC2CCCCC2)n1 | 8.8* | · | 1 | -1
c1ccc2c(c1)OCC(c1csc3ncnc(N4CCOCC4)c13)O2 (stereo unspecified) | 5.3* | · | 2 | -4
CCCCn1nnnc1C(c1ccccc1OC(F)(F)F)N1CCN(C/C=C/c2ccccc2)CC1 (stereo unspecified) | · | · | 0 | ·
SMILES | MIN6 prolif-1 | TAG inh | iPSC survival up | MIN6 prolif-2
CC(C)NC(=O)C1(C)CCCN1C(=O)c1ccc2c(c1)C(C)(C)CCC2(C)C (stereo unspecified) | · | 2 | -4 | ·
N#C/C(=C\Nc1ccc2cn[nH]c2c1)c1nc(-c2ccccc2)cs1 | · | 26 | 2 | ·
CC1CCC(C(O)(C(=O)c2ccccc2)c2ccccc2)C(=O)C1 (stereo unspecified) | · | -16 | 2 | ·
CCOc1ccc(S(=O)(=O)N(CC)CC)cc1NC(=O)CSCc1c(C)noc1C | 11* | -2 | 0 | -3
CCN(CC)c1ncnc2scc(C3COc4ccccc4O3)c12 (stereo unspecified) | -1 | -5 | -3 | ·
CCN(CC)CCN(C(=O)CN1C(=O)c2ccccc2C1=O)c1nc2cc3c(cc2s1)OCO3 | 10* | 13 | 0 | -2
CCOc1ccccc1NC(=O)COC(=O)C12CC3CC(CC(O)(C3)C1)C2 | 1 | -14 | 0 | ·
COCCCNC(=O)CN(c1ccc(F)cc1)S(=O)(=O)c1ccc2c(c1)OCCO2 | 6.0* | · | 1 | -1
COc1cc(-c2cc3nc(NCCc4ccncc4)ccn3n2)cc(OC)c1OC | · | 23 | 17 | ·
CS(=O)(=O)/C(C#N)=C/c1cccn1S(=O)(=O)c1cccc2ccccc12 | · | -3 | 1 | ·
CCC(C)(C)NC(=O)C(c1ccc(OC)cc1)N(C(=O)CCC(=O)Nc1cc(C)on1)c1cccc(OC)c1 (stereo unspecified) | -3 | · | 1 | ·
Cc1ccc(NC(=O)Cn2c(=O)n(CCCC(=O)NCc3ccco3)c(=O)c3ccccc32)cc1 | 1 | 2 | -3 | ·
CC(C)(C)C(=O)c1c(N)[nH]c(C(=O)c2ccccc2)c1-c1c(F)cccc1F | · | · | 1 | ·
CCNS(=O)(=O)c1ccc(CCC(=O)Nc2cc(Cl)ccc2Oc2ccccc2)cc1 | -4 | · | -1 | ·
CCn1c(Oc2ccc(F)cc2)nc2c1c(=O)n(C)c(=O)n2C | 7.3* | -11 | 0 | 6
CCOC(=O)[C@]12CCC=C1N(CCC1=CCCCC1)C(=O)[C@H](CC(=O)N1CCCCC1)C2 | · | · | 0 | ·
COc1cc2c(c(OC)c1OC)-c1ccc(SC)c(=O)cc1C(NC(=O)c1ccccc1)CC2 (stereo unspecified) | · | 27 | -1 | ·
CC1(C)CC(=O)C/C(=N/NC(=O)C2CCN(S(=O)(=O)c3cccs3)CC2)C1 | 9.3* | · | 0 | 2
CCOC(=O)c1c(C)[nH]c(C)c1C(=O)COC(=O)[C@@H](NC(=O)c1ccccc1OCC)C(C)C | 7.4* | · | 0 | -6
CCOC(=O)c1c2n(c3ccc(O)cc13)CCC2 | 9.1* | -16 | 3 | 0
COCCCN1C(=O)C(CC(=O)NCC2CCCCC2)CC(C(=O)N(C)C)=C1C (stereo unspecified) | · | -2 | 5 | ·
COc1cc(NC(=O)CN(c2ccc(C)cc2)S(=O)(=O)c2c(C)n[nH]c2C)cc(OC)c1 | 0.0* | -11 | 2 | -6
CCOC(=O)c1c(C)n(CCNC(C)=O)c2ccc(O)cc12 | -1 | · | 0 | ·
CC(=O)Nc1nnc(SCC(=O)NCc2ccc3c(c2)OCO3)s1 | 13* | · | 0 | -2
COc1cc(NC(C)CCCN)c2nc(C)ccc2c1Oc1ccc(F)cc1 (stereo unspecified) | · | 13 | -1 | ·
CCOC(=O)C1=C(COC(=O)/C=C/c2ccc(OC)cc2OC)NC(=O)NC1C (stereo unspecified) | 13* | -7 | 0 | 2
C[C@H](O)[C@@H]1CN2CCc3c([nH]c4ccccc34)[C@@H]2C[C@@H]1N(C)Cc1cc(Cl)cc(Cl)c1 | · | 14 | 0 | ·
